Laboratory results as given in PubChem BioAssay (NCATS).
Results filed as inconclusive are left out. Calls of active or inactive are those of the source. Unless noted, calls come from the whole dose curve; as a rule, active = well fitted curve in either direction with a large enough effect (not every such curve was filed as active); inconclusive = small, poorly fitted or top-dose-only effect, or another doubt; inactive = flat fitted curve, though single readings scatter.

How the values were obtained:
[1] = target: Lysosomal acid glucosylceramidase (Homo sapiens) (UniProt P04062); assay: Glucocerebrosidase-p2 (AID 348; in the data active = potency below about 10 µM; note: potency is the fitted concentration of half-maximal effect); conditions: purified GBA, blue fluorogenic substrate, 40 min
Lysosomal acid glucosylceramidase (Homo sapiens), sequence (P04062 whole entry, looked up): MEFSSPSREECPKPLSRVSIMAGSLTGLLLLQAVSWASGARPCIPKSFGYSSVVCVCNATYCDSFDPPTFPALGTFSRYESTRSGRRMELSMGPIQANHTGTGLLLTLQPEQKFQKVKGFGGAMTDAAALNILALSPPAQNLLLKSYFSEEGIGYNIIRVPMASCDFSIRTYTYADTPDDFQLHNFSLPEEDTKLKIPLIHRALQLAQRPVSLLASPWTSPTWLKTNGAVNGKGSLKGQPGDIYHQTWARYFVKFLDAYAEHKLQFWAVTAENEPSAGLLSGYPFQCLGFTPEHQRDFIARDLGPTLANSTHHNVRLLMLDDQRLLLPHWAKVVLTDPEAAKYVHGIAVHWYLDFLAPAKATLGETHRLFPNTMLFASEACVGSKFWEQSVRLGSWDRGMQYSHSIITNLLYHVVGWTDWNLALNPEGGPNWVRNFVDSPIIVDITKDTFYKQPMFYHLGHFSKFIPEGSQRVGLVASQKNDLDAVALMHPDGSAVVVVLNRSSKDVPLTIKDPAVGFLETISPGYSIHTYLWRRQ
Outline: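 Compounds titrated from 0.6 nM upwards against 0.2 nM enzyme in pH 5.9 citric acid/KH2PO4, taurocholate, tween-20; blue fluorogenic substrate 80 uM, 40 min room temperature, stopped and read Ex 365/Em 440 for AC50.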

[2] = NFAT Signaling Pathway (AID 444); conditions: Jurkat NFAT-bla M1, carbachol, beta-lactamase ratio, 5 h; at 7.69 µM (top of the series) unless noted;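 note: carbachol stimulus at about its EC50 of 1 µM final; % is set by controls: 0 for no effect and ±100 for the full control effect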
Outline: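 Jurkat cells carrying an NFAT-driven β-lactamase reporter and co-transfected muscarinic M1 receptor were treated with compound plus carbachol (1 uM final, an EC50 level) for 5 h at 37 °C. CCF4 loading followed for 1 h at RT; 460/530 nm ratio gave %activity.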

[3] = target: Glucocorticoid receptor (Homo sapiens) (UniProt P04150); assay: GR-GFP Redistribution (AID 450;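 active = compounds whose dose series gives a full or clear partial fitted curve of increased nuclear translocation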; note: potency is the fitted concentration of half-maximal effect); conditions: U2OS GR-GFP nuclear translocation, laser cytometry, 2 h
Glucocorticoid receptor (Homo sapiens), sequence (P04150 whole entry, looked up, the tested form may be a part): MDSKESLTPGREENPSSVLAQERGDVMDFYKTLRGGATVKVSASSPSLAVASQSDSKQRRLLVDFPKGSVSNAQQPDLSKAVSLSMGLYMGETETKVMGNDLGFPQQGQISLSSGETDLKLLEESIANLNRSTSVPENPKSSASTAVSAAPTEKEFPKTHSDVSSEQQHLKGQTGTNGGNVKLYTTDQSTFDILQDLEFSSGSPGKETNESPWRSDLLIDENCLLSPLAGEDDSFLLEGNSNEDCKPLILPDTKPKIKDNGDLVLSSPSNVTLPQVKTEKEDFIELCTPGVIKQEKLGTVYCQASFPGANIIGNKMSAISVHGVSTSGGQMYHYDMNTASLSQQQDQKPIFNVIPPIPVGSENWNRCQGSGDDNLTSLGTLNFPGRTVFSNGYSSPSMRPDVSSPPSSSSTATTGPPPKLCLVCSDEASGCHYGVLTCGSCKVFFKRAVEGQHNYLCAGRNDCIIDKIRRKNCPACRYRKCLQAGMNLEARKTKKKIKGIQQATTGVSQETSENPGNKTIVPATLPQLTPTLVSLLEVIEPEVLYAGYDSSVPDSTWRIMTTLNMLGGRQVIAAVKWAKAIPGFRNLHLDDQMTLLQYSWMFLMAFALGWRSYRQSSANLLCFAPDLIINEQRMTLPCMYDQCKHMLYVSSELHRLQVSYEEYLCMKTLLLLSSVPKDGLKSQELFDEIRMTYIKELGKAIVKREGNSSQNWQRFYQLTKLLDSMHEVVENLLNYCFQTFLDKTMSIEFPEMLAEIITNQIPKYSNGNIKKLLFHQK

[4] = target: Mitogen-activated protein kinase 10 (Mus musculus) (UniProt Q61831); assay: JNK3 AlphaScreen Assay (AID 530); conditions: JNK3 lysate, c-Jun phosphorylation; series mostly up to 57.1 µM;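 note: kinase came from lysate of stimulated human HepG2 cells; signal reports phosphorylation of biotinylated GST-cJun 1-79 at Ser73 with 10 µM ATP; % is set by controls: 0 for no effect and ±100 for the full control effect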
Outline: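 Inhibitors reduce antibody binding to phosphorylated biotin-cJun, lowering AlphaScreen luminescence. Lysates from HepG2 cells pre-activated by IL-1beta plus TNF-alpha supplied JNK3; compounds were titrated.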

[5] = target: Ubiquitin carboxyl-terminal hydrolase 1 (Homo sapiens) (UniProt O94782); assay: Inhibitors of USP1/UAF1: Pilot qHTS (AID 504865; active = well fitted curve in the direction sought with a large enough effect; an effect the other way counts as inactive or inconclusive;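 note: rhodamine fluorescence freed from ubiquitin-rhodamine substrate followed over time; top concentration of the series differs between compounds; % is set by controls: 0 for no effect and ±100 for the full control effect; nearly all actives have a fitted effect of over 35% in size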); conditions: purified USP1/UAF1, Ub-rhodamine cleavage fluorescence; series mostly up to 54.9 µM
Ubiquitin carboxyl-terminal hydrolase 1 (Homo sapiens), sequence (O94782 whole entry, looked up): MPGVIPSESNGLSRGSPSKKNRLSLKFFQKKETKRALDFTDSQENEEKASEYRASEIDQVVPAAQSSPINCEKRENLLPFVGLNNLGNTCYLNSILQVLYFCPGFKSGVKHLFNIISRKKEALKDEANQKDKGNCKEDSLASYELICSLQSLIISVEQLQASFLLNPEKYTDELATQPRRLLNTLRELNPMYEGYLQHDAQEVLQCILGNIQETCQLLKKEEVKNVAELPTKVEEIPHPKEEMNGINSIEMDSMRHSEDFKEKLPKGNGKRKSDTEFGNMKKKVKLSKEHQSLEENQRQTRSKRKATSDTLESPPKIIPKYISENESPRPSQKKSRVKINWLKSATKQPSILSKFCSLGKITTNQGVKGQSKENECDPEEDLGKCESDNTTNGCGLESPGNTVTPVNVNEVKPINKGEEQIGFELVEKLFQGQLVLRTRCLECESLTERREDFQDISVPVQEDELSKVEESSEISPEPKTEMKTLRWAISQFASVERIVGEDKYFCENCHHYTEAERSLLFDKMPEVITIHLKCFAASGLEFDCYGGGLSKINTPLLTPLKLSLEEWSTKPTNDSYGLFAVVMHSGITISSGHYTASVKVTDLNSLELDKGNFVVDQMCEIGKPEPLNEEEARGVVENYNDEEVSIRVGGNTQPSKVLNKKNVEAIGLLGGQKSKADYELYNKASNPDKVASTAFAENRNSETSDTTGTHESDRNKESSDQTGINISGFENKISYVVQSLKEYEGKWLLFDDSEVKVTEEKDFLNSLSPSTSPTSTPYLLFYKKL
Outline: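 1nM USP1/UAF1 + cpd, 15 min RT; start w/ Ub-Rho 150nM final; kinetic FL 480/540 nm, 6 reads q60 s. Buffer 50mM HEPES pH 7.8, 0.5mM EDTA, 1mM TCEP, 0.01% Tween-20, 0.1 mg/ml BSA.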

[6] = AP1 Signaling Pathway (AID 357); conditions: ME-180 (cervical carcinoma) AP-1-bla reporter, EGF-induced, beta-lactamase ratio, 5 h; at 7.69 µM (top of the series) unless noted;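 note: ME-180 reporter cells stimulated with EGF at its EC50 level; % is set by controls: 0 for no effect and ±100 for the full control effect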
Outline: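 Cells are seeded overnight, exposed to compound titrations and an EC50 level of EGF for 5 hours at 37 °C, then loaded with CCF4 dye for 2.5 hours. Beta-lactamase activity under the AP-1 element is read as a blue/green ratio.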

[7] = target: Glucocorticoid receptor (Homo sapiens) (UniProt P04150); assay: GR-EFC Redistribution (AID 451; calls by dose curve; note: potency is the fitted concentration of half-maximal effect); conditions: CHO-K1 GR-EFC translocation, beta-gal luminescence, 2 h
Outline: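 CHO-K1 cells stably expressing nuclear-localized β-gal enzyme acceptor and GR fused C-terminally to the enzyme donor fragment; ligand-driven nuclear translocation restores β-gal by complementation. Compounds titrated up to 46 uM final, 2 h at 37 °C; luminescence read.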

[8] = Viability counterscreen for antagonist of constitutive androstane receptor (CAR) against the NCATS DSHEA and TCM libraries (AID 1794837; active = well fitted curve in the direction sought with a large enough effect; an effect the other way counts as inactive or inconclusive;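 note: compound exposure lasted 24 h before viability reading; 0% is about no effect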); conditions: CAR reporter cell line viability counterscreen, qHTS; series mostly up to 40 µM
Outline: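 Cell viability, CellTiter-Fluor, Ex/Em 405/540 nm, 1 h at 37C. HepG2-CYP2B6-hCAR, 2,500 cells/well; cpds + CITCO 48 uM final (antagonist mode), 24 h, 37C/5% CO2.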

[9] = target: Nuclear receptor subfamily 1 group I member 3 (Homo sapiens) (UniProt Q14994); assay: Primary qHTS for agonist of constitutive androstane receptor (CAR) against the NCATS DSHEA and TCM libraries (AID 1794839; active = well fitted curve in the direction sought with a large enough effect; an effect the other way counts as inactive or inconclusive;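 note: HepG2 cells expressing human CAR with a CYP2B6 reporter plus PK11195 antagonist; 0% is about no effect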); conditions: CAR agonist reporter cells, qHTS luminescence, CAR antagonist co-added at 0.75 µM; series mostly up to 40 µM
Nuclear receptor subfamily 1 group I member 3 (Homo sapiens), sequence (Q14994 whole entry, looked up): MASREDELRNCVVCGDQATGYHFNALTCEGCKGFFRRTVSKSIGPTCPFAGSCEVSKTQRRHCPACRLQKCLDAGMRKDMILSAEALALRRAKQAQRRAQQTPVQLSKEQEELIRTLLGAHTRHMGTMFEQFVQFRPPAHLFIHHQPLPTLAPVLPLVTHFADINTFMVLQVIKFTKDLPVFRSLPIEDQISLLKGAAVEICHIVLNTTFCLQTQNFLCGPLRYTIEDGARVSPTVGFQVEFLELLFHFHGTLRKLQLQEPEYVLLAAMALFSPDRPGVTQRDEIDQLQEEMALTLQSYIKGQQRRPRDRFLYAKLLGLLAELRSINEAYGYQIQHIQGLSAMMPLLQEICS
Outline: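 Luminescence from ONE-Glo luciferase was the agonist read-out in HepG2-CYP2B6-hCAR cells exposed 24 h to test substances. Wells also held the CAR antagonist PK11195 at 0.75 µM final. Viability was by CellTiter-Fluor fluorescence.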

[10] = HepG2 viability counterscreen (readout 2: ATP content) against the NCATS DSHEA and TCM libraries (AID 1794840; active = well fitted curve in the direction sought with a large enough effect; an effect the other way counts as inactive or inconclusive; note: 0% is about no effect); conditions: ATP content luminescence; series mostly up to 27.3 µM
Outline: (§1)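 1,000 HepG2 cells/well, 4 h attach; compounds ~24 h, 37C/5% CO2. Readout 1: GF-AFC 25 uM final, 30 min, fluorescence 380/510 nm. Readout 2: CellTiter-Glo, 30 min RT, luminescence.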

[11] = HepG2 viability counterscreen (readout 1: protease activity) against the NCATS DSHEA and TCM libraries (AID 1794841; active = well fitted curve in the direction sought with a large enough effect; an effect the other way counts as inactive or inconclusive;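 note: cells exposed to compounds for about 24 h before the protease read; 0% is about no effect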); conditions: qHTS concentration series; series mostly up to 27.3 µM
Outline: as §1

[12] = target: Cytochrome P450 2D6 (Homo sapiens) (UniProt P10635); assay: qHTS for inhibitors of CYP2D6 against the NCATS DSHEA and TCM libraries (AID 1919972; active = well fitted curve in the direction sought with a large enough effect; an effect the other way counts as inactive or inconclusive; note: % is set by controls: 0 for no effect and ±100 for the full control effect); conditions: CYP2D6 enzymatic inhibition, luminescence qHTS; series mostly up to 34.1 µM
Cytochrome P450 2D6 (Homo sapiens), sequence (P10635 whole entry, looked up): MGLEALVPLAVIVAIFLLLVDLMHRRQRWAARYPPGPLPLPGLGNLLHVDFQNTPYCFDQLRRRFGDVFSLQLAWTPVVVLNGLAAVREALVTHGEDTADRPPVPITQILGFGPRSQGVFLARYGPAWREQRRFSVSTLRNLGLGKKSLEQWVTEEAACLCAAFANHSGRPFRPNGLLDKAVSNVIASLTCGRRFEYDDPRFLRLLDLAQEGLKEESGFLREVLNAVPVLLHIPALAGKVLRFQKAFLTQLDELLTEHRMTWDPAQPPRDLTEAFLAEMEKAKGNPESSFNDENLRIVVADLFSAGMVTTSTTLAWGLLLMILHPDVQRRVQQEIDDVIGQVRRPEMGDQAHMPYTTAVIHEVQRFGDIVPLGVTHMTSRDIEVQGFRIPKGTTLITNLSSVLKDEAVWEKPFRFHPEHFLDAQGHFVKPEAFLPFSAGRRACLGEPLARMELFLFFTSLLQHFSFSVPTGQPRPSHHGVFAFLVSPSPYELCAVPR
Outline: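 Luminescent P450-Glo read-out of CYP2D6 turnover of a luciferin substrate after NADPH-driven reaction of 30-45 min at room temperature. Compounds were first preincubated 15 min with enzyme at titrated concentrations; quinidine was the intraplate control.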

[13] = KB-3-1 P-gp reporter qHTS against the NCATS DSHEA and TCM libraries (AID 1919975; active = well fitted curve in the direction sought with a large enough effect; an effect the other way counts as inactive or inconclusive; note: 0% is about no effect); conditions: KB-3-1 parental cells, CellTiter-Glo luminescence viability, 72 h; series mostly up to 26.1 µM
Outline: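 CellTiter-Glo luminescence viability readout; KB-3-1 parental cells, 500/well, attached ~4 h, then compound for ~72 h, 37C, 5% CO2. Bortezomib intraplate control.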

[14] = qHTS Counterscreen for compound interference against the NCATS DSHEA and TCM libraries (AID 1919978; active = well fitted curve in the direction sought with a large enough effect; an effect the other way counts as inactive or inconclusive;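 note: compounds preincubated with 1 µM D-luciferin or buffer before detection reagent; % of control where 0% means no effect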); conditions: firefly luciferase detection reagent interference, luminescence
Outline: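 Luminescence counterscreen for detection-kit interference: compounds at 19.5 nM–39.8 uM final, 15 min RT with 1 uM D-luciferin or buffer only; detection reagent added, 30 min RT, then read.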

[15] = Dual reporter qHTS for agonist of Pregnane X Receptor (hPXR) against the NCATS DSHEA and TCM libraries: Fluorescence readout (AID 1920058; active = well fitted curve in the direction sought with a large enough effect; an effect the other way counts as inactive or inconclusive; note: 0% is about no effect); conditions: PXR dual reporter cells; series mostly up to 40 µM
Outline: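 hPXR-Luc HepG2 cells, 2000/well in charcoal-stripped serum, attached 5 h, dosed for ~24 h at 37 °C. Fluorescence read is CellTiter-Fluor viability (Ex/Em 405/540 nm); rifampicin positive, tetraoctyl ammonium bromide (92 µM) cytotoxicity controls.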

[16] = target: Nuclear receptor subfamily 1 group I member 2 (Homo sapiens) (UniProt O75469); assay: Dual reporter qHTS for antagonist of Pregnane X Receptor (hPXR) against the NCATS DSHEA and TCM libraries: Luminescence Readout (AID 1920060; active = well fitted curve in the direction sought with a large enough effect; an effect the other way counts as inactive or inconclusive;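 note: HepG2 cells carrying hPXR luciferase reporter stimulated with rifampicin at 2 µM; 0% is about no effect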); conditions: hPXR dual reporter cells, luciferase luminescence, antagonist mode; series mostly up to 40 µM
Nuclear receptor subfamily 1 group I member 2 (Homo sapiens), sequence (O75469 whole entry, looked up): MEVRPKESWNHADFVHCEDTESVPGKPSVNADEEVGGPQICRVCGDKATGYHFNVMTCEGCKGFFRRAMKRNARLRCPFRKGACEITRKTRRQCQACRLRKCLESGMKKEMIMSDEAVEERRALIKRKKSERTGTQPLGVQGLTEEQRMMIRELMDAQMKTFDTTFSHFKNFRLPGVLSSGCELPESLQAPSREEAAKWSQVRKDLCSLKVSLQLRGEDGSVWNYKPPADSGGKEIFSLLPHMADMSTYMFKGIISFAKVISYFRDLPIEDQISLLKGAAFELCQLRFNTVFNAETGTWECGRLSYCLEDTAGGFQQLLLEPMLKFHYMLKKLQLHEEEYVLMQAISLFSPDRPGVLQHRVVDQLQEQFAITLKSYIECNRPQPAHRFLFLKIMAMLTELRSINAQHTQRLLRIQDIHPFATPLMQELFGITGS
Outline: (§2)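 hPXR-Luc HepG2 cells exposed 24 h at 37 C to compounds with 2 uM rifampicin in antagonist mode; luciferase luminescence measured by ONE-Glo, with CellTiter-Fluor viability read beforehand.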

[17] = Dual reporter qHTS for antagonist of Pregnane X Receptor (hPXR) against the NCATS DSHEA and TCM libraries: Fluorescence Readout (AID 1920061; active = well fitted curve in the direction sought with a large enough effect; an effect the other way counts as inactive or inconclusive; note: 0% is about no effect); conditions: PXR dual reporter cells, antagonist mode; series mostly up to 40 µM
Outline: as §2

COc1ccc2[nH]cc(CCNc3ncncc3-c3ccoc3)c2c1
inactive: Potency [1] > 11.4 µM | activity change, negative = inhibition [2] -12% | Potency [3] > 46 µM | Potency [4] | Potency [5]

CN(C)c1ncc2nc(CCc3ccccc3)c(=O)n(CCc3ccccc3)c2n1
inactive: Potency [1] > 11.4 µM | activity change, negative = inhibition [6] -11.1% | activity change, negative = inhibition [2] -22.4% | Potency [3] > 9.22 µM | Potency [7] > 46 µM | Potency [5]

c1ccc2c(NCCN3CCOCC3)nc(-c3ccoc3)nc2c1
inactive: Potency [1] > 11.4 µM | activity change, negative = inhibition [6] 1.61% | activity change, negative = inhibition [2] -7.47% | Potency [3] > 46 µM | Potency [7] > 46 µM | Potency [4] | Potency [5]

CCNc1ncc2nc(-c3ccc(OC)cc3)c(=O)n(C)c2n1
inactive: Potency [1] > 11.4 µM | activity change, negative = inhibition [6] 22.4% | Potency [7] > 46 µM | Potency [4] | Potency [5]

COc1ccccc1-c1nccc(NCc2cccs2)n1
inactive: Potency [1] > 2.29 µM | activity change, negative = inhibition [6] 15.8% | activity change, negative = inhibition [2] -12.7% | Potency [3] > 46 µM | Potency [7] > 46 µM | Potency [4]

COc1ccc(-c2nc3cnc(N4CCN(C)CC4)nc3n(CCc3ccccc3)c2=O)cc1
inactive: Potency [3] > 9.22 µM | Potency [7] > 46 µM | Potency [4] | Potency [5]

COc1cccc(Nc2ncc3nc(-c4cccs4)c(=O)n(C[C@H]4CCCO4)c3n2)c1
inactive: Potency [1] > 11.4 µM | activity change, negative = inhibition [2] -15.5% | Potency [3] > 9.22 µM | Potency [7] > 46 µM | Potency [4]

CN(C)C(=O)c1ccc(-c2cc(NCc3ccccc3)ncn2)cc1
inactive: Potency [1] > 11.4 µM | activity change, negative = inhibition [6] -9.2% | activity change, negative = inhibition [2] 27.8% | Potency [3] > 46 µM | Potency [7] > 46 µM | Potency [5]

COc1ccccc1-c1ccc2ncnc(N3CCNCC3)c2c1
inactive: Potency [1] > 11.4 µM | activity change, negative = inhibition [6] 4.97% | activity change, negative = inhibition [2] 5.04% | Potency [3] > 46 µM | Potency [7] > 46 µM | Potency [4] | Potency [5]

COc1ccc(-n2c(=O)c(-c3cccs3)nc3cnc(N4CCN(C)CC4)nc32)cc1
inactive: activity change, negative = inhibition [6] 8.48% | activity change, negative = inhibition [2] 4.91% | Potency [3] > 9.22 µM | Potency [5]

O=c1c(CCc2ccccc2)nc2cnc(Nc3ccccc3)nc2n1C[C@H]1CCCO1
inactive: Potency [1] > 11.4 µM | activity change, negative = inhibition [6] 16.4% | Potency [3] > 9.22 µM | Potency [4] | Potency [5]

CCCCCCCC/C=C\CCCCCCCCCCCC(=O)O
inactive: outcome [8] | Potency [9] | outcome [10] | outcome [11] | Potency [12] | outcome [13] | max response [14] 1.35% | outcome [15] | outcome [16] | outcome [17]
